{"source": "paper PMC7862700", "about": "“An all-to-all approach to the identification of sequence-specific readers for epigenetic DNA modifications on cytosine”", "assay_in_all_cases": "DAPPL (digital affinity profiling via proximity ligation, sequencing); 10 mM Tris-HCl pH 7.5, 50 mM NaCl, 1 mM DTT, 4% glycerol, room temperature, 30 min; GST-TFs on glutathione beads, 16-mer random dsDNA library, 0.1% formaldehyde crosslink after washing; high values mean tight binding", "conditions_in_all_cases": "protein: recombinant; tags: N-terminal GST; dsDNA, one strand shown", "key": {"FLI1": {"molecular_target": "T1, FLI1 (Homo sapiens, UniProt Q01543 1-452)", "T1 sequence": "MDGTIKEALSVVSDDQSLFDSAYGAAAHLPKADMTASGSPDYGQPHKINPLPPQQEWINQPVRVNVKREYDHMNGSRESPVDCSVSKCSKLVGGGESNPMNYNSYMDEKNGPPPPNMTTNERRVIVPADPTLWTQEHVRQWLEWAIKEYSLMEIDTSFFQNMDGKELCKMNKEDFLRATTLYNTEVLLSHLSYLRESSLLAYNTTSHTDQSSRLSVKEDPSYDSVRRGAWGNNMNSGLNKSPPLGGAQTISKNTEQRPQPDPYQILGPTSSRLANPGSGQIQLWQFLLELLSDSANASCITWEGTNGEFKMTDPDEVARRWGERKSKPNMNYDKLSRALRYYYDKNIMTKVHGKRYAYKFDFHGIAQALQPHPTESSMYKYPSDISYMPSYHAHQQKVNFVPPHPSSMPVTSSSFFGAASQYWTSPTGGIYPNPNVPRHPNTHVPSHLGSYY", "outline": "(§1)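 Human transcription factors carrying a GST fusion were produced in yeast, bound to glutathione beads, tagged with DNA barcodes and pooled together with a tag-only sample. Each pool was held with 200 nmole of a random double-stranded 16-mer DNA library in Tris/NaCl/DTT/glycerol buffer for 30 min at room temperature, then washed, crosslinked in 0.1% formaldehyde, proximity-ligated with BsaI/T4 ligase (1 h, 37 °C), PCR-amplified and sequenced on an Illumina NextSeq500. Binding signal is the read frequency of each hexamer for a given factor divided by its frequency in the tag-only sample.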"}, "ELK1": {"molecular_target": "T2, ELK1 (Homo sapiens, UniProt P19419 1-428)", "T2 sequence": "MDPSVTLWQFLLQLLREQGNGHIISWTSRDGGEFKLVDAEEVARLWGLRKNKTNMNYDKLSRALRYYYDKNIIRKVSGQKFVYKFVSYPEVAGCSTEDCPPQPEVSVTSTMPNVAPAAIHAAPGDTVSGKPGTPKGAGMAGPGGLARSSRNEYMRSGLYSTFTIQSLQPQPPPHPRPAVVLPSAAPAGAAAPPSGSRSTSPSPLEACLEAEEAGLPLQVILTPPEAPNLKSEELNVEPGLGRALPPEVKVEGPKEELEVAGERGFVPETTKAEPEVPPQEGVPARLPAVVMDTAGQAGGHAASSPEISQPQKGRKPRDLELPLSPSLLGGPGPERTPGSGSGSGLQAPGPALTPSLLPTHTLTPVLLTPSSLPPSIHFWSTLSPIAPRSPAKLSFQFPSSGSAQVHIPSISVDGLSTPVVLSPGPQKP", "outline": "as §1"}, "GABPA": {"molecular_target": "T3, GABPA (Homo sapiens, UniProt Q06546 1-454)", "T3 sequence": "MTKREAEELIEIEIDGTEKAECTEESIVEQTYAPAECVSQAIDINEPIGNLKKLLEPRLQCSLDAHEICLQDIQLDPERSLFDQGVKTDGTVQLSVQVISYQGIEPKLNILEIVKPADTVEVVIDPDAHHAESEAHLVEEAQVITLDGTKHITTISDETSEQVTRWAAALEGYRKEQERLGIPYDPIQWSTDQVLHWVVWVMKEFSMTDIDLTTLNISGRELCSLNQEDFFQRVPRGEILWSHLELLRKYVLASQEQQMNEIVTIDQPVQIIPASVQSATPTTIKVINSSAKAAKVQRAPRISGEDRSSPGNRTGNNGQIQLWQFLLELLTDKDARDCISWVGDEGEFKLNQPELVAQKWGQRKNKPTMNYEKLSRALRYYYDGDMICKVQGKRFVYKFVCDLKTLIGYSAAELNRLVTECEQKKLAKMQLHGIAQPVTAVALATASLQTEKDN", "outline": "as §1"}, "ERG": {"molecular_target": "T4, ERG (Homo sapiens, UniProt P11308 1-479)", "T4 sequence": "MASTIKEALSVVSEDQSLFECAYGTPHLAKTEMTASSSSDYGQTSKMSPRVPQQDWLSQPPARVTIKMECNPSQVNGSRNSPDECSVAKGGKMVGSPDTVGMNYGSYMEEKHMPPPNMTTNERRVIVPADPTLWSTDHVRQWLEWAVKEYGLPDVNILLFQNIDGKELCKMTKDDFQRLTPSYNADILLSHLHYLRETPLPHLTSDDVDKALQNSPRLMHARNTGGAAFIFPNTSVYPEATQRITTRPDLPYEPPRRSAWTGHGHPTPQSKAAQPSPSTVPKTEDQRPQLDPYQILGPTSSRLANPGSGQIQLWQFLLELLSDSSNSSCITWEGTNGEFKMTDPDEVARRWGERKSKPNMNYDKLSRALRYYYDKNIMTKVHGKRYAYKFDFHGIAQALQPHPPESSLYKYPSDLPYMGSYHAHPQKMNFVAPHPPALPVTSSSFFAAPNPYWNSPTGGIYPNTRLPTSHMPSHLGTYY", "outline": "as §1"}, "EHF": {"molecular_target": "T5, EHF (Homo sapiens, UniProt Q9NZC4 1-300)", "T5 sequence": "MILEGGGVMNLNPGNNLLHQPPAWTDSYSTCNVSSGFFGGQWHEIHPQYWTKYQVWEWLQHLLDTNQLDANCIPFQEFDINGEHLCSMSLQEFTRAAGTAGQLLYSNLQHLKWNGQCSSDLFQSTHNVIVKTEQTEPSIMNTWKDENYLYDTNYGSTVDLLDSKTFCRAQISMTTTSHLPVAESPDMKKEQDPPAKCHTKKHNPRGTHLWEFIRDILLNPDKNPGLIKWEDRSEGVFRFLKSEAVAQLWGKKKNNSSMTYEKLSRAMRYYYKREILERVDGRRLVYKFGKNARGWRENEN", "outline": "as §1"}, "SPI1": {"molecular_target": "SPI1 (Homo sapiens, UniProt P17947 1-270)", "outline": "as §1"}, "SPIB": {"molecular_target": "SPIB (Homo sapiens, UniProt Q01892 1-262)", "sequence (Q01892 whole entry)": "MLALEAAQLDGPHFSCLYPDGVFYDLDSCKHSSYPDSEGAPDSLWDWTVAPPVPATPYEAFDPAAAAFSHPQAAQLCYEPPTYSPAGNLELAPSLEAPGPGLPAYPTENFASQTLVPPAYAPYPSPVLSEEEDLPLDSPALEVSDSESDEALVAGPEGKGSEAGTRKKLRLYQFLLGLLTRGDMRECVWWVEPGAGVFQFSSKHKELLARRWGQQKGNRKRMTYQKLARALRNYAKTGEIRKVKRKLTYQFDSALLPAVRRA", "outline": "as §1"}, "ELK3": {"molecular_target": "T6, ELK3 (Homo sapiens, UniProt P41970 1-407)", "T6 sequence": "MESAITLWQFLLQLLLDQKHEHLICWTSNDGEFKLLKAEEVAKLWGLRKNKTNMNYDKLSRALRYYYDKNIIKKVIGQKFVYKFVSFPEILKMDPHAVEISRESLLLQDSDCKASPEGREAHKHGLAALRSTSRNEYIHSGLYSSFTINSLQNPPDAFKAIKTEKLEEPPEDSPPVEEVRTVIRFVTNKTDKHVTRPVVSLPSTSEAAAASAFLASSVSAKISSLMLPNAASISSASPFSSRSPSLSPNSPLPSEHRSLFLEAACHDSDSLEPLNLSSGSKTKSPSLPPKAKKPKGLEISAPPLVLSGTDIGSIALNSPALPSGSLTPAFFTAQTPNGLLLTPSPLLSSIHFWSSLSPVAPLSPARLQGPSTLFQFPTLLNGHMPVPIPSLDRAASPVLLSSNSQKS", "outline": "as §1"}, "ETV5": {"molecular_target": "ETV5 (Homo sapiens, UniProt P41161 1-510)", "sequence (P41161 whole entry)": "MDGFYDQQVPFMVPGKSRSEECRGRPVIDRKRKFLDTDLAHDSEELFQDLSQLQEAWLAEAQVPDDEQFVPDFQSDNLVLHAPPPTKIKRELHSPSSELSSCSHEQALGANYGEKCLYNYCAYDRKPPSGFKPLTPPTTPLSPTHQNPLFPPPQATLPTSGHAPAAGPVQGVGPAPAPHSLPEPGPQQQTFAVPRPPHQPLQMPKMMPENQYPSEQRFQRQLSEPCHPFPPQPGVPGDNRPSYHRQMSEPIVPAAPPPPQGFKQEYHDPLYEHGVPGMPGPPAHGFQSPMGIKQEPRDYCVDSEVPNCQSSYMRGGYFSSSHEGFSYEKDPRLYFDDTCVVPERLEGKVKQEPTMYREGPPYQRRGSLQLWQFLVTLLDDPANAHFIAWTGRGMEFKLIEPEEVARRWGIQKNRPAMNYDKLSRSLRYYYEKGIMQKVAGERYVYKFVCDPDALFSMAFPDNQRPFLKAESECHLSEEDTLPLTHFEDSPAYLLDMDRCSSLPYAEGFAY", "outline": "as §1"}, "SPIC": {"molecular_target": "T7, SPIC (Homo sapiens, UniProt Q8N5J4 1-248)", "T7 sequence": "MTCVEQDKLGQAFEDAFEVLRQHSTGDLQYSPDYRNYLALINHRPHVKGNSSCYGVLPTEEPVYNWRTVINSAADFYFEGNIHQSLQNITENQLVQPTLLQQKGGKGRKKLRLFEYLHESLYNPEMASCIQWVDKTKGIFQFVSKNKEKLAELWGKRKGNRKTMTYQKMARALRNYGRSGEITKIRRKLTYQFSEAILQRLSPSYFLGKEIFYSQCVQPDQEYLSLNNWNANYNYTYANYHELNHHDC", "outline": "as §1"}, "ELF4": {"molecular_target": "ELF4 (Homo sapiens, UniProt Q99607 1-663)", "sequence (Q99607 whole entry)": "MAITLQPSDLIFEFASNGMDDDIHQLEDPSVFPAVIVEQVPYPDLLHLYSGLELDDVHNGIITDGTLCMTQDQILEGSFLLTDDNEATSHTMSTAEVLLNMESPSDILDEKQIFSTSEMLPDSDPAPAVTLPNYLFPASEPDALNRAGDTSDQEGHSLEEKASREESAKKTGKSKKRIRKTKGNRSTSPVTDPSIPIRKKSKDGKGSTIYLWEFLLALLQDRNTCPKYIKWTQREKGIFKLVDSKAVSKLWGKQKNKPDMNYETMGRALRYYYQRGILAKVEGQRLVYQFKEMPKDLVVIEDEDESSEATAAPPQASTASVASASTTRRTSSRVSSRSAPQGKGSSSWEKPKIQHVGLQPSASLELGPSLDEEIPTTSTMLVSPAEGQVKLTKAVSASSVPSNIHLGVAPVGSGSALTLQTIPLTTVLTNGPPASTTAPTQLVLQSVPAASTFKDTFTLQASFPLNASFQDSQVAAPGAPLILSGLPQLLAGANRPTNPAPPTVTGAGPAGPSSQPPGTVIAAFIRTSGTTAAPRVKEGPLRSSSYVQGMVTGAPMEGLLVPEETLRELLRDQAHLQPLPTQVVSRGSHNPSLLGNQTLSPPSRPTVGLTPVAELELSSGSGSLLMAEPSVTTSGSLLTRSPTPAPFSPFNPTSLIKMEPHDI", "outline": "as §1"}, "ETV1": {"molecular_target": "ETV1 (Homo sapiens, UniProt P50549 1-477)", "sequence (P50549 whole entry)": "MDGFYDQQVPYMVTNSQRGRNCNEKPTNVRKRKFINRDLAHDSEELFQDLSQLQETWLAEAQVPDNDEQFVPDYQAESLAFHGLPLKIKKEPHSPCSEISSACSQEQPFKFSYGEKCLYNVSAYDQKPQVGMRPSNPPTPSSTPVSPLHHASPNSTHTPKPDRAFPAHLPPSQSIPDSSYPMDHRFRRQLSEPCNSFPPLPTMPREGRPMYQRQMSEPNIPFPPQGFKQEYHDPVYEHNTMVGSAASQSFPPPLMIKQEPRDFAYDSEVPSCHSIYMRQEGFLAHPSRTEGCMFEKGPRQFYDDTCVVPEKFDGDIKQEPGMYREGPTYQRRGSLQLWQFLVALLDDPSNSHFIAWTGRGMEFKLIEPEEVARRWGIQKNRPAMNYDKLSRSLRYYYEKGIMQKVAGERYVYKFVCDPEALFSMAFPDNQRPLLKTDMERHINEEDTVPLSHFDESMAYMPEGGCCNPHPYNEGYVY", "outline": "as §1"}, "ERF": {"molecular_target": "T8, ERF (Homo sapiens, UniProt P50548 1-548)", "T8 sequence": "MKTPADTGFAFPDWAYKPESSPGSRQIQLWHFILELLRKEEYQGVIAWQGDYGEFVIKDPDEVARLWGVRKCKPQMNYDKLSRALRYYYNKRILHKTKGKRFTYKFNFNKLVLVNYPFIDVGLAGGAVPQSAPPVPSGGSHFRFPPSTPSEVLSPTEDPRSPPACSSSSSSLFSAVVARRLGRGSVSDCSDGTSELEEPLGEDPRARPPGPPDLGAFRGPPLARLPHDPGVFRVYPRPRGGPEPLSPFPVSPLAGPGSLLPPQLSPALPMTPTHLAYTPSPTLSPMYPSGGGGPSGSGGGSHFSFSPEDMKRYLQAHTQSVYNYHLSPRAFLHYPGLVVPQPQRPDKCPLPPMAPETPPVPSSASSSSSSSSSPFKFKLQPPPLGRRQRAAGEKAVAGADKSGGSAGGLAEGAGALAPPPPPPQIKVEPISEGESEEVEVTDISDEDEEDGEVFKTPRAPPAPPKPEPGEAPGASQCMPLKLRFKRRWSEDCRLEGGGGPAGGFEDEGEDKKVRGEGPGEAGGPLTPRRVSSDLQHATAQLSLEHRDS", "outline": "as §1"}, "ETV3L": {"molecular_target": "T9, ETV3L (Homo sapiens, UniProt Q6ZN32 1-361)", "T9 sequence": "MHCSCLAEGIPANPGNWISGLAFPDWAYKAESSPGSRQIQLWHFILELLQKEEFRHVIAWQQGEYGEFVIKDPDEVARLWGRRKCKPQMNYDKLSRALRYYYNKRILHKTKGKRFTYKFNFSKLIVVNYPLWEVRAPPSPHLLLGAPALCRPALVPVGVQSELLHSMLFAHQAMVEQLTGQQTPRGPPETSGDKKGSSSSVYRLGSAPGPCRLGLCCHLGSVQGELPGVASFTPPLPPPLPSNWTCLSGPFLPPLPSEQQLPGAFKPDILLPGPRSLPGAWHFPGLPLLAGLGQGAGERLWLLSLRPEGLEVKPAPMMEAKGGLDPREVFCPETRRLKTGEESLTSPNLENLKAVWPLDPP", "outline": "as §1"}, "SPDEF": {"molecular_target": "T10, SPDEF (Homo sapiens, UniProt O95238 1-335)", "T10 sequence": "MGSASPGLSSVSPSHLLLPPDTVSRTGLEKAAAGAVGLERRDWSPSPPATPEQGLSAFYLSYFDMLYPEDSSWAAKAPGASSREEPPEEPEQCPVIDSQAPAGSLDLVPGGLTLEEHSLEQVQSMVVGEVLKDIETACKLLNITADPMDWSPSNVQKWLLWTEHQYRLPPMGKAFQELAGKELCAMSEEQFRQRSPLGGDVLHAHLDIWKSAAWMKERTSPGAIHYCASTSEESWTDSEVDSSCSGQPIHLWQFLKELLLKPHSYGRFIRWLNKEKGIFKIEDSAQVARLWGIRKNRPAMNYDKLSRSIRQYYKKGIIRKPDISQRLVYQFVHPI", "outline": "as §1"}, "ETV3": {"molecular_target": "T11, ETV3 (Homo sapiens, UniProt P41162-2 1-143)", "T11 sequence": "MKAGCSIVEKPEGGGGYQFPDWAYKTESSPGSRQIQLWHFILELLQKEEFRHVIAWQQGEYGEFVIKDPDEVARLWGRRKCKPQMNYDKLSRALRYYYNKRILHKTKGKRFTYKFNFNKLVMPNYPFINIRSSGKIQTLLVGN", "outline": "as §1"}, "ETV6": {"molecular_target": "ETV6 (Homo sapiens, UniProt P41212 1-452)", "sequence (P41212 whole entry)": "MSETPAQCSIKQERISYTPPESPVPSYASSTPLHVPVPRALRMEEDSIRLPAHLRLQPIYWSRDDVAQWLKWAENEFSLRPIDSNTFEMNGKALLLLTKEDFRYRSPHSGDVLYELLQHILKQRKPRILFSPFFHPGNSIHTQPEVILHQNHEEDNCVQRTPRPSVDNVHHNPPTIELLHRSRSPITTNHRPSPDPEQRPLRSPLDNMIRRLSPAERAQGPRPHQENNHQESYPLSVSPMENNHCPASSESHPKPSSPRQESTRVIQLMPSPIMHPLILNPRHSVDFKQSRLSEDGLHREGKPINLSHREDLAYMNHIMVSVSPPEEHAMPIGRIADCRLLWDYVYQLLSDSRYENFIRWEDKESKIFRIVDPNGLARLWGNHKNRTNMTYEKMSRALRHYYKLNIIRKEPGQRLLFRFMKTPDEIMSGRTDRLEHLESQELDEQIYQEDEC", "outline": "as §1"}}, "data": [{"sequence": "ATAAGG", "values": [{"measurement": "binding signal", "setting": "FLI1", "result": "1.07 fold enrichment (6-mer frequency, TF over GST control)"}, {"measurement": "binding signal", "setting": "ELK1", "result": "1.01 fold enrichment (6-mer frequency, TF over GST control)"}, {"measurement": "binding signal", "setting": "GABPA", "result": "1.02 fold enrichment (6-mer frequency, TF over GST control)"}, {"measurement": "binding signal", "setting": "ERG", "result": "1.07 fold enrichment (6-mer frequency, TF over GST control)"}, {"measurement": "binding signal", "setting": "EHF", "result": "1.05 fold enrichment (6-mer frequency, TF over GST control)"}, {"measurement": "binding signal", "setting": "SPI1", "result": "1.05 fold enrichment (6-mer frequency, TF over GST control)"}, {"measurement": "binding signal", "setting": "SPIB", "result": "1.01 fold enrichment (6-mer frequency, TF over GST control)"}, {"measurement": "binding signal", "setting": "ELK3", "result": "1.19 fold enrichment (6-mer frequency, TF over GST control)"}, {"measurement": "binding signal", "setting": "ETV5", "result": "1.04 fold enrichment (6-mer frequency, TF over GST control)"}, {"measurement": "binding signal", "setting": "SPIC", "result": "1.12 fold enrichment (6-mer frequency, TF over GST control)"}, {"measurement": "binding signal", "setting": "ELF4", "result": "1.06 fold enrichment (6-mer frequency, TF over GST control)"}, {"measurement": "binding signal", "setting": "ETV1", "result": "1.03 fold enrichment (6-mer frequency, TF over GST control)"}, {"measurement": "binding signal", "setting": "ERF", "result": "1.05 fold enrichment (6-mer frequency, TF over GST control)"}, {"measurement": "binding signal", "setting": "ETV3L", "result": "1.01 fold enrichment (6-mer frequency, TF over GST control)"}, {"measurement": "binding signal", "setting": "SPDEF", "result": "1.05 fold enrichment (6-mer frequency, TF over GST control)"}, {"measurement": "binding signal", "setting": "ETV3", "result": "1.05 fold enrichment (6-mer frequency, TF over GST control)"}, {"measurement": "binding signal", "setting": "ETV6", "result": "1.07 fold enrichment (6-mer frequency, TF over GST control)"}]}]}
